Source: PubChem BioAssay
AT treatment = candidate therapy for ataxia-telangiectasia. F2112 A-T fibroblasts, KAP-1 phosphorylation AlphaLISA; neocarzinostatin DNA damage 30 min before lysis. 320,000 compounds, 0.19% hits. Potency, µM (series often up to 57.5 µM), inactives show at the highest dose activation, most hits filed as activators; further: potency means the concentration at half of the fitted maximal effect; % of control where 0% means no effect; nearly all actives have a fitted effect of over 45% in size
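ATM-like activity read as KAP-1 phosphorylation via AlphaLISA donor/acceptor antibody pairs after lysis and 6 hr at 25C. Cells were ATM-null patient fibroblasts (F2112, hTERT), dosed 60 min, then exposed to the DSB inducer NCS for 30 min.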
PTAP TSG101 blk = blocks PTAP/TSG101 interaction to inhibit HIV-1 budding; Q99816; Fluorescence polarization, FITC-PTAP peptide / Tsg101 binding; Potency, µM (highest dose often 115 µM), for the others: at the top dose activity change, negative = inhibition, usual class: inhibitors; 340,000 tested, under 10 active; AID 493005; active means well fitted inhibition curve with a large enough effect in the main read-out, with a control signal flat, not every such curve was filed as active; inconclusive means small, poorly fitted or top-dose-only effect, or effect the other way, or a change in a side signal; inactive means no such curve, though single readings can be large or run the other way; further: potency means the concentration at half of the fitted maximal effect; % of control where 0% means no effect
Target sequence (Q99816 whole entry, looked up): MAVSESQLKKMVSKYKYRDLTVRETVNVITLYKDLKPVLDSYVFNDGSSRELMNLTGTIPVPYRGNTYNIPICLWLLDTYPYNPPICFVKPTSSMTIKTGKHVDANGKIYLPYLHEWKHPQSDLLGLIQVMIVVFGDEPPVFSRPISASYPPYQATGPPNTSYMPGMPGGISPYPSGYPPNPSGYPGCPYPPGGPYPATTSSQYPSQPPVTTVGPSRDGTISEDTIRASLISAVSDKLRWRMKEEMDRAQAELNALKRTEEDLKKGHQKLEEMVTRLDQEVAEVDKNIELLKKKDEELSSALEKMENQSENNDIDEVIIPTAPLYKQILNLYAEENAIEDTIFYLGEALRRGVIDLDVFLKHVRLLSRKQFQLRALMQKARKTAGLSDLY
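FP read-out: FITC-PTAP peptide, 50 nM final, binding Tsg101 binding domain, 10 uM final; 20 min, r.t.; 10 mM HEPES pH 7.5, 0.15 M NaCl, 0.01% Tween 20, 3 mM EDTA, 0.1 mM TCEP.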
TRPV1 PAM = enhances activation of the human vanilloid receptor TRPV1 | Q8NER1 | TRPV1-expressing cells, Fluo-8 calcium influx, capsaicin EC20 potentiation | potentiation, % at 8.33 µM | 320,000 compounds, 0.02% hits | AID 540277; in the data active means potentiation above about 80%; inconclusive means between about 30% and that limit; further: 0% is about no effect
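TRPV1-expressing cells were cultured overnight at 35.5C and loaded with Fluo-8 calcium dye for 40 to 90 min at room temperature. After a 10 s baseline, compound was added and calcium influx was read kinetically for 3 min (ex 480/em 520 nm).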
S-ASM inh = human S-ASM enzyme inhibition; P17405; placental ASM, HMU-PC fluorogenic substrate, 60 min; Potency, µM (series often up to 57.5 µM), inactives show top-dose activity change, negative = inhibition, usual class: inhibitors; 340,000 compounds, 0.006% hits; AID 504937; further: potency means the concentration at half of the fitted maximal effect
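Fluorogenic HMU-PC substrate (9 uM final) is turned over by placental ASM in 60 min at 37 C after a 10 min compound preincubation. Reaction ended by alkaline stop (pH 10), with fluorescence read at 386/447 nm.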
TRPV1 ag = activates the human vanilloid receptor TRPV1; activation, % at 8.33 µM; 320,000 compounds, 0.19% hits; Q8NER1; TRPV1-expressing cells, Fluo-8 calcium influx, agonist mode; in the data active means activation above about 80%; inconclusive means between about 30% and that limit; further: 0% is about no effect
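Fluo-8 calcium influx in TRPV1-expressing cells, kinetic read (ex 480/em 520 nm). Compound added and read 3 min for agonist activity, followed by capsaicin at EC20 final and 2 min further read for enhancement.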
An asterisk follows results filed as active; i = inactive; ? = inconclusive; · = no result shown. Only some compounds are listed: those with a hit (about 0.37% of all), similar ones and a draw of the others. Unless noted, the call rests on the fitted dose curve; in most records, active means well fitted curve in the direction sought with a large enough effect; inconclusive means small, poorly fitted or top-dose-only effect, or another doubt; inactive means no such curve, though single readings can be large; an effect the other way counts as inactive or inconclusive.

SMILES | AT treatment | PTAP TSG101 blk | TRPV1 PAM | S-ASM inh | TRPV1 ag
CC1(C)C(C=C(Cl)Cl)C1C(=O)OCc1cccc(Oc2ccccc2)c1 (stereo not given) | 40µM* | 4% | 16 | 0% | -5
Nc1c(C(=O)NCCN2CCOCC2)c2nc3ccccc3nc2n1Cc1ccccc1 | 20µM* | -7% | -9 | i | 4
COc1ccc(/C=C2\Oc3cc(OC(=O)N4CCOCC4)ccc3C2=O)c(OC)c1 | -1% | 2% | · | 142% | ·
Cc1ccc2scc(N3CCN(C)CC3)c(=O)c2c1 | · | · | 9 | · | 1
O=C(Oc1ccc2cc(Br)ccc2c1)N1CCCCCC1 | 35µM* | · | 21 | · | 4
Nc1c(C(=O)NCCc2ccccc2)c2nc3ccccc3nc2n1CCN1CCOCC1 | 32% | -5% | -3 | i | ?
CCOc1ccc(-c2c(C)n(-c3ccc(OCC)cc3)c3[n+]2CCCCC3)cc1 | 18µM* | 1% | ? | -2% | 0
S=c1[nH]nc(Cn2c(-c3ccccn3)nc3ccccc32)n1-c1ccc2c(c1)OCCO2 | ? | -1% | 4 | 3% | 0
BrCC1C[n+]2c(SCc3ccccc3)nc3sc4c(c3c2O1)CCCC4 (stereo not given) | 40µM* | -12% | -2 | -3% | 17
CC1(C)OC(c2ccccc2)=C/C(=C/C=C2C(=O)NC(=S)NC2=O)O1 | 8% | 17% | 0 | 0% | 13
O=C(Cn1nc(-c2ccc(Cl)cc2)ccc1=O)N1CCC2(CC1)OCCO2 | 0% | 0% | 105* | -2% | 6
O=[N+]([O-])c1ccc(NCc2ccccc2)c2nonc12 | 11% | ? | -7 | -1% | 126*
Cc1ccc[n+](CC(=O)c2ccccc2)c1 | 1.1µM* | · | -9 | · | -2
Cc1ccc(N=Nc2cc(C)ccc2N)cc1 | ? | -9% | -6 | -12% | 6
CN1/C(=C\C=C2C(=O)NC(=S)NC2=O)C(C)(C)c2ccccc21 | -1% | ? | -12 | -5% | 98*
CCOC(=O)C1CCCN(Cc2ccc(-c3ccccc3)cc2)C1 (stereo not given) | 25µM* | -3% | -6 | 1% | 3
CCOC(=O)C1CCN(Cc2ccc(Cl)nc2)CC1 | 0% | -8% | -8 | 2% | 1
CCOP(=O)(OCC)/C(C#N)=C/c1ccc(-c2ccc(F)cc2F)o1 | ? | -8% | -11 | 77% | 25
CN1CCCC(C(=O)c2ccc(-c3ccccc3)cc2)C1 (stereo not given) | 0% | -4% | -23 | 2% | 9
CN1CCCC(C(O)(c2ccccc2)c2ccccc2)C1 (stereo not given) | 3.2µM* | -1% | 3 | 3% | 4
CC12CC(c3ccccc3O1)C(C(=O)OCc1ccccc1)C(=O)N2 (stereo not given) | -1% | -6% | ? | 5% | 0
CCC1(O)C(=O)OCc2c1cc1n(c2=O)Cc2cc3c(N)cccc3nc2-1 (stereo not given) | · | -3% | · | 16% | ·
Cc1c(C)c2c(OCC(=O)N[C@@H](C)C(=O)O)cc3c(c2oc1=O)CCC(C)(C)O3 | 3% | 1% | 2 | 101% | -1
CCOc1ccc(-n2c(-c3ccoc3)nc3ccccc3c2=O)cc1 | -3% | -9% | 23 | 2% | 2
O=P(O)(O)/C=C(\Cl)c1ccccc1 | -3% | -1% | -3 | 22µM* | -1
COC(=O)C1=C(c2ccc(Cl)c(C(F)(F)F)c2)C[C@@H]2CC[C@H]1N2C(=O)NCCOc1ccc(OC)cc1 | 20µM* | -9% | 0 | -3% | 8
